Prx2 Sm inh – blocks S. mansoni peroxiredoxin 2 enzymatic activity; S. mansoni Prx2 activity coupled to TGR/GSH (TGR is thioredoxin glutathione reductase), NADPH fluorescence loss, qHTS; Potency, µM; 0.07% of 65,000 active; AID 448
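Enzyme mix: 100 uM NADPH, 25 nM TGR, 700 uM GSH, 50 nM Prx2 in 100 mM phosphate pH 7.4, 10 mM EDTA, 0.01% Tween-20. 15 min RT with compound; NADPH/GSH added, H2O2 starts reaction; NADPH fluorescence read 8 min.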
AmpC inh det – inhibitors of E. coli AmpC beta-lactamase with detergent; 0.09% of 71,000 active; purified AmpC, nitrocefin hydrolysis with detergent; AID 584; Potency, µM (top dose mostly 28.7 µM); active means well fitted curve in the direction sought with a large enough effect; inconclusive means small, poorly fitted or top-dose-only effect
Target sequence (P00811 whole entry, looked up): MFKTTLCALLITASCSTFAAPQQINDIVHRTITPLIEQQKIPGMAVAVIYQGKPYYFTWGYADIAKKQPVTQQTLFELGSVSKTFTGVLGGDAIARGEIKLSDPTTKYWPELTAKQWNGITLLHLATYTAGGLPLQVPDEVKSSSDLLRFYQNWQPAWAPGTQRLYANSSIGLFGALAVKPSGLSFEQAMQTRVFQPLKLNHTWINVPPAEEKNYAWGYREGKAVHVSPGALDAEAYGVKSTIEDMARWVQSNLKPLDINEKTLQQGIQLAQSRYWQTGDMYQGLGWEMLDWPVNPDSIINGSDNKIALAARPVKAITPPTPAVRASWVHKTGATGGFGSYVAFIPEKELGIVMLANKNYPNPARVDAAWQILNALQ
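E. coli AmpC (5.3 nM) in 20 mM phosphate pH 7.0 with 0.01% Triton X-100, preincubated 15 min RT with compound; nitrocefin (2 uL of 800 uM stock) hydrolysis followed by 480 nm absorbance every 20 s over 4 min.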
AmpC nodet inh – blocks E. coli AmpC beta-lactamase in absence of detergent | P00811 | AmpC nitrocefin hydrolysis, absorbance 480 nm, no detergent | Potency, µM (top dose mostly 28.7 µM) | 1.8% of 71,000 active
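AmpC in 20 mM phosphate buffer pH 7.0 was preincubated 15 min at room temperature with compounds. Nitrocefin (800 uM stock) was then added and hydrolysis followed at 480 nm every 20 s for 4 min.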
Anthrax LT inh – inhibitors of anthrax lethal toxin internalization. Cells, anthrax lethal toxin internalization, FRET ratio (460/530). Potency, µM (series often up to 40 µM), hits mostly inhibitors. 0.67% of 70,000 active. AID 912; further: nearly all actives have a fitted effect of over 50% in size
A number is an active result; - = inactive; ? = inconclusive; . = not tested or not shown; [ ] = remark or other dose. Hits are enriched below; roughly 2.4% of the tested compounds scored in any of these assays. Unless noted, the call rests on the fitted dose curve.

SMILES	Prx2 Sm inh	AmpC inh det	AmpC nodet inh	Anthrax LT inh
CCCC(=O)c1ccc(N2CCN(C(=O)c3ccccc3Br)CC2)c(F)c1	-	-	-	13µM
O=c1nc2s/c(=C\c3ccco3)c(=O)n2nc1Cc1ccc(F)cc1	-	-	10µM[single pt active]	-
Nc1nc(N)c(N=Nc2ccc(C(=O)O)c(O)c2)c(N)n1	-	-[5.75 µM]	-[5.75 µM]	-[8 µM]
Cc1cccc(OCC(O)CN2C(C)(C)CC(O)CC2(C)C)c1C (stereo not drawn)	-	-	-	-
CCOC(=O)c1cc2c(=O)n(C)c3ccccc3c2s1	-	-	-	-
C=CCN1CCc2c(cc(O)c(O)c2Cl)[C@H](c2ccccc2)C1	-	-	-	-
C[C@H]1[C@H](C)CC[C@@]2(C(=O)O)CC[C@]3(C)C(=CC[C@H]4[C@@]5(C)C[C@@H](O)[C@H](O)[C@@](C)(CO)[C@@H]5CC[C@@]43C)[C@@H]12	-	-	-	-
O=C(c1ccco1)N1CCCC(c2nc(-c3ccc(S(=O)(=O)NCc4ccccc4)cc3)no2)C1 (stereo not drawn)	-	-	-	13µM
O=C(c1cccs1)N1CCN(CCc2ccccc2)CC1	-	-	-	-
Cc1ccc(OCC(O)CN2CCN(Cc3ccc4c(c3)OCO4)CC2)c(C)c1 (stereo not drawn)	-	-	-	?
O=C(Nc1nc(-c2ccc(Cl)s2)cs1)c1cccs1	-	-	?	?
Cc1ccc(/C(C#N)=C/c2cccc([N+](=O)[O-])c2)cc1	-	-[5.75 µM]	-[5.75 µM]	?
O=C(CSc1nnc(-c2ccccc2F)o1)OCc1ccccc1	-	-	-	-
Cn1c(SCC(=O)NCc2ccc3c(c2)OCO3)nc2scc(-c3cccs3)c2c1=O	-	-	16µM[single pt active]	-
CC(C)(C)c1cc(Br)ccc1OCC(=O)Nc1ncn[nH]1	.	-	-	7.94µM
CCCCOc1ccc(S(=O)(=O)n2c(C)nc3ccccc32)cc1	-	-	-	?
O=C1c2ccccc2C(Nc2ccc3c(c2)OCCO3)N1Cc1ccc2c(c1)OCO2 (stereo not drawn)	-	-	3.98µM[single pt active]	?
CCOC(=O)C1CCN(CC(O)COc2ccc(C(C)(C)C)cc2)CC1 (stereo not drawn)	-	-	-	-
c1csc(Cn2c(-c3cccs3)nc3ccccc32)c1	-	-	-	-
Cc1cc(NC(=O)c2noc3c2CCc2ccccc2-3)n(-c2ccccc2)n1	-	-	2.5µM[single pt active]	-
Cc1ccc(NC(=O)c2c(-c3c(F)cccc3Cl)noc2C)cc1F	.	-	-	10µM
CCOc1ccc(-n2c(Cc3cc(=O)[nH]c(=O)[nH]3)nnc2SCC(=O)NC2CCCC2)cc1	-	-	?	-
N#Cc1nc(-c2cccc3ccccc23)oc1NCCN1CCOCC1	-	-	-	?
COc1ccc2nc(NC(=O)C3CCCN(S(=O)(=O)c4c(C)noc4C)C3)sc2c1 (stereo not drawn)	-	-	4µM[single pt active]	?
CCOC(=O)C1=C(C)N=c2s/c(=C/c3ccco3)c(=O)n2C1c1cccc(OC)c1 (stereo not drawn)	-	-	7.94µM	?
SMILES	Prx2 Sm inh	AmpC inh det	AmpC nodet inh	Anthrax LT inh
COc1ccc(OC)c(CN2C(=O)c3ccccc3C2C(=O)NCc2cccnc2)c1 (stereo not drawn)	-	-	4µM[single pt active]	-
CN(C)CCCNc1c2c(nc3ccc(Cl)cc13)CCCC2	-	-[5.75 µM]	-[5.75 µM]	?
N#Cc1cccc(-c2nccc(NCc3cccnc3)n2)c1	-	10µM	5µM	-
O=C=Nc1ccc(Cl)c(Cl)c1	.	-	?	16µM
O=C(Cn1c(C(=O)N2CCc3ccccc3C2)cc2sccc21)c1ccccc1	-	-	16µM[single pt active]	?
O=C(O)[C@H]1CCN1	-	-	-	-
COc1ccc(CNC(=O)c2cc(-c3ccc(OC)c(OC)c3)on2)cc1	-	-	-	-
ClCc1ccccc1	.	-	-	?
C/C(N)=C(/C#N)C(=O)CSc1nnc(COc2ccccc2Cl)o1	-	-	-	-
CCCCn1c2c(c3ccccc31)CCc1nonc1-2	-	-	4µM[single pt active]	?
CN1CCN(c2ccc3nc(-c4ccc5nc(-c6ccc(O)cc6)[nH]c5c4)[nH]c3c2)CC1	-	-[5.75 µM]	-[5.75 µM]	-[8 µM]
COc1ccc2[nH]cc(CCNc3ccnc(-c4ccc(N(C)C)cc4)n3)c2c1	-	-	-	7.94µM
COc1cc2cc3c4c(cc(OC)c(OC)c4c2cc1OC)CCN3C	-	-	-	?
Cc1cc(Nc2cccc(F)c2)nc(-c2ccccc2O)n1	-	-	-	?
Cc1ccc(S(=O)(=O)N2CCCC2C(=O)Nc2ccc(O)cc2)cc1 (stereo not drawn)	-	-	-	-
Cc1oc(-c2ccc(Cl)cc2)nc1CS(=O)CC(=O)NCCN1CCCC1 (stereo not drawn)	-	-	4µM[single pt active]	-
Cc1cc(Cc2cc(C)cc(C(C)(C)C)c2O)c(O)c(Cc2cc(C)cc(C(C)(C)C)c2O)c1	-	-[5.75 µM]	-[5.75 µM]	3.2µM
CC(C)Cc1cc(C(=O)Nc2c(F)cc(F)cc2Br)no1	-	-	4µM[single pt active]	-
CCCCN(C(=O)c1ccc(Cl)cc1)C1CC2CCC(C1)N2C (stereo not drawn)	-	-	3.98µM[single pt active]	?
c1ccc(C[N+]23CN4CN(CN(C4)C2)C3)cc1	-	-[5.75 µM]	-[5.75 µM]	?
OC(COc1ccc(Cl)c2ccccc12)CN1CCN(c2ccccn2)CC1 (stereo not drawn)	-	-	-	10µM
COc1ccc(-c2cc(CCCC(=O)NCc3ccccn3)no2)cc1	-	-	3.2µM[single pt active]	-
COc1cc(C(=O)N(CCc2ccccc2)C2CC3CCC(C2)N3C)cc(OC)c1OC (stereo not drawn)	-	-	-	-
CO[C@@H]1/C=C\CC(=O)N2CCC[C@@H]2C(=O)OC[C@@H](C)C(=O)OC[C@H]1C	.	.	.	-[8 µM]
CC(C)C12CC[C@@]3(CC[C@H]4[C@@](C)(CCC[C@]4(C)C(=O)O)[C@@H]3C1)[C@@H](CN)C2	-	-[5.75 µM]	-[5.75 µM]	-[8 µM]
SMILES	Prx2 Sm inh	AmpC inh det	AmpC nodet inh	Anthrax LT inh
O=C(CSc1nnc(-c2cc3ccccc3cc2O)n1Cc1ccco1)c1ccc(F)cc1	-	-	10µM	?
O=C1CCC(=O)N1c1cccc(-c2nc3ccccc3o2)c1	-	-	4µM[single pt active]	-
CCOC(=O)c1nnn(CC(=O)Nc2cc(Cl)ccc2C)c1C(=O)OCC	-	-	-	7.94µM
Cc1n[nH]c(C)c1S(=O)(=O)N(CC(=O)Nc1ccc2c(c1)OCCO2)c1ccc(C(C)C)cc1	-	-	-	15.8µM
COCCCNC(=O)CN1C(=O)CSc2ncccc21	-	-	-	-
CC(=O)c1cccc(NC(=O)c2cnn3ccccc23)c1	-	-	3.98µM[single pt active]	-
Cc1cc(C)c(OCC(=O)Nc2ccccc2N2CCOCC2)c(C)c1	-	-	-	?
O=C(Nc1ccccc1)C1=C(O)CC(c2ccco2)CC1=Nc1ccccc1 (stereo not drawn)	-	-	7.9µM	-

Assay outcomes deposited in PubChem by National Center for Advancing Translational Sciences (NCATS).
